# According to PubChem BioAssay (EPA / NIEHS):
# Where “and” joins values, the source holds several entries; their conditions need not be identical. Equal entries are not always repeated. Records with an inconclusive call do not appear. Some structures have more than one record in an assay (separate samples or runs), and their calls can disagree. Calls of active or inactive are those of the source. Rule for the calls: active = hit-call score of the fitted dose curve at least 0.9, where 1 is the maximum; inconclusive = response in the unintended direction; inactive = score below 0.9.
# Experiments:
# [1] = target: zebrafish Thyroid Hormone Receptor alpha (TRa), thraa (gene 30670) (UniProt Q98867); assay: ATG_zfTRa_XSP1: Attagene TRANS-FACTORIAL Multi-Species (XSP1) HepG2 Assay for zebrafish Thyroid Hormone Receptor alpha (TRa) (AID 2283807)
# In short: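 HepG2 cells transiently transfected with GAL4-UAS reporter units including a zebrafish TRa–Gal4 chimera, dosed 24 h with 3 nM 6-alpha-fluorotestosterone present. Reporter mRNA quantified by RT-PCR and capillary electrophoresis; gain versus DMSO.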
# [2] = target: human Thyroid hormone Receptor beta (TRb), THRB (gene 7068) (UniProt P10828); assay: ATG_hTRb_XSP1: Attagene TRANS-FACTORIAL Multi-Species (XSP1) HepG2 Assay for human Thyroid hormone Receptor beta (TRb) (AID 2283808)
# In short: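 HepG2 cells transiently transfected with reporter units driving GAL4-UAS reporters for chimeric NR-Gal4 proteins; 24 h chemical exposure with 3 nM 6-alpha-fluorotestosterone present. Reporter mRNA quantified by RT-PCR and capillary electrophoresis, gain of signal versus DMSO.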
# [3] = target: zebrafish Thyroid Hormone Receptor beta (TRb), thrb (gene 30607) (UniProt Q9PVE4); assay: ATG_zfTRb_XSP1: Attagene TRANS-FACTORIAL Multi-Species (XSP1) HepG2 Assay for zebrafish Thyroid Hormone Receptor beta (TRb) (AID 2283809)
# In short: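 HepG2 cells transiently transfected with multiplexed GAL4-UAS reporter units expressing chimeric zebrafish TRb–Gal4. Dosed 24 h with 3 nM 6-alpha-fluorotestosterone present; reporter mRNA measured by RT-PCR, HpaI digestion and capillary electrophoresis; gain of signal versus DMSO.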
# [4] = ATG_XTT_Cytotoxicity_XSP1: Cytotoxicity Assessment in the Attagene TRANS-FACTORIAL Multi-Species (XSP1) HepG2 Assay (AID 2283810)
# In short: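 XTT viability readout taken at 24 hours post-dosing in HepG2 liver cells co-treated with 3 nM 6-alpha-fluorotestosterone. Signal loss relative to DMSO controls reflects cytotoxicity.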
# [5] = ATG_M_06_XSP2: Attagene TRANS-FACTORIAL Multi-Species (XSP2) HepG2 Assay for M06 Transcription Factor (Internal Marker) (AID 2283811);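 note: internal background marker reporter mRNA measured by RT-PCR and capillary electrophoresis; hits are increases in signal above the DMSO baseline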
# In short: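 HepG2, multiplexed reporter transfection; 24 h dosing; AR stimulated with 3 nM 6-alpha-fluorotestosterone + 1.5 nM norgestrel; RNA → RT-PCR → 6-FAM primer extension → HpaI → CE. Positive direction vs DMSO.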
# [6] = target: GAL4 Transcription Factor (Internal Marker), GAL4 (gene 855828) (UniProt P04386); assay: ATG_GAL4_XSP2: Attagene TRANS-FACTORIAL Multi-Species (XSP2) HepG2 Assay for GAL4 Transcription Factor (Internal Marker) (AID 2283814);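 note: GAL4 reporter mRNA background control in MRTU transfected cells not a receptor target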
# In short: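 HepG2 cells transiently transfected with GAL4-UAS reporter units, stimulated with 3 nM 6-alpha-fluorotestosterone plus 1.5 nM norgestrel, dosed 24 h. Reporter mRNA by RT-PCR/capillary electrophoresis; gain-of-signal fit versus DMSO, background control.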
# [7] = target: zebrafish Estrogen Receptor (ER1), esr1 (gene 259252) (UniProt P57717); assay: ATG_zfER1_XSP2: Attagene TRANS-FACTORIAL Multi-Species (XSP2) HepG2 Assay for zebrafish Estrogen Receptor (ER1) (AID 2283816)
# In short: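 HepG2 cells transiently transfected with a GAL4-UAS reporter and a chimeric zebrafish ER1-Gal4 construct, dosed 24 h. Reporter mRNA quantified by RT-PCR, labelling, HpaI digestion and capillary electrophoresis, relative to DMSO.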
# [8] = system: turtle Estrogen Receptor (ERa), gene 101933533; assay: ATG_trERa_XSP2: Attagene TRANS-FACTORIAL Multi-Species (XSP2) HepG2 Assay for turtle Estrogen Receptor (ERa) (AID 2283812);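 note: human HepG2 liver cells transiently expressing turtle ERa-Gal4 chimeric receptor; actives raise reporter signal above DMSO so AC50 reflects agonist activity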
# In short: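 HepG2 cells transiently transfected with GAL4-UAS reporter units expressing turtle ERa-Gal4 chimera. Reporter mRNA measured after 24 h dosing by RT-PCR, fluorescent labelling and capillary electrophoresis; gain of signal fitted versus DMSO.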
# [9] = target: Estrogen receptor beta (Homo sapiens) (UniProt Q92731); assay: ATG_hERb_XSP2: Attagene TRANS-FACTORIAL Multi-Species (XSP2) HepG2 Assay for human Estrogen Receptor (ERb) (AID 2283813);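 note: actives raise reporter mRNA above DMSO so AC50 reflects agonist induction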
# In short: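 HepG2 cells transiently transfected with GAL4-UAS reporter units and chimeric human ERb-Gal4, 24 h exposure. Reporter mRNA quantified by RT-PCR with FAM labelling, HpaI digestion and capillary electrophoresis; gain of signal versus DMSO.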
# [10] = target: chicken Estrogen Receptor (ERa), ESR1 (gene 396099) (UniProt P06212); assay: ATG_chERa_XSP2: Attagene TRANS-FACTORIAL Multi-Species (XSP2) HepG2 Assay for chicken Estrogen Receptor (ERa) (AID 2283817);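 note: actives raise reporter signal above DMSO so AC50 reflects ER activation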
# In short: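 Transient MRTU transfection of HepG2 → 24 h chemical dosing → TriZol RNA, oligo(dT) RT → PCR, 6-FAM primer extension, HpaI digest → CE quantitation of chicken ERa-Gal4-driven reporter mRNA. Positive direction vs DMSO.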
# Chain of chicken Estrogen Receptor (ERa), ESR1 (gene 396099) (P06212 whole entry, looked up, the tested form may be a part): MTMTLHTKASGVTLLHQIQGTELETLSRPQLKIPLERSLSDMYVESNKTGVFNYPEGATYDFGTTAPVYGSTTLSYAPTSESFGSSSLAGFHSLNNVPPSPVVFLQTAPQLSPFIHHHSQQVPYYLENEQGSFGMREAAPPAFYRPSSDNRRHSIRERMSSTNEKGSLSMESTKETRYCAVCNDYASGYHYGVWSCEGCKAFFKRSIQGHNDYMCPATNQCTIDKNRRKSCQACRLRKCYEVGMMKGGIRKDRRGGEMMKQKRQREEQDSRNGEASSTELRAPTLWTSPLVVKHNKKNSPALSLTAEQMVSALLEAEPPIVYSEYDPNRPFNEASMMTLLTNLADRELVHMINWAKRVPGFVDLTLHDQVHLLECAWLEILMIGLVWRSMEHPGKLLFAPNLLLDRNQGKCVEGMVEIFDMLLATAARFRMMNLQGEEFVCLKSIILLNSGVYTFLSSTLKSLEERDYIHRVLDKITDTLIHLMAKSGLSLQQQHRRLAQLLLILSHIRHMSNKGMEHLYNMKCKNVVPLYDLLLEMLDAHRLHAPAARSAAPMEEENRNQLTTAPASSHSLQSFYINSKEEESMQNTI
# Chain of zebrafish Estrogen Receptor (ER1), esr1 (gene 259252) (P57717 whole entry, looked up, the tested form may be a part): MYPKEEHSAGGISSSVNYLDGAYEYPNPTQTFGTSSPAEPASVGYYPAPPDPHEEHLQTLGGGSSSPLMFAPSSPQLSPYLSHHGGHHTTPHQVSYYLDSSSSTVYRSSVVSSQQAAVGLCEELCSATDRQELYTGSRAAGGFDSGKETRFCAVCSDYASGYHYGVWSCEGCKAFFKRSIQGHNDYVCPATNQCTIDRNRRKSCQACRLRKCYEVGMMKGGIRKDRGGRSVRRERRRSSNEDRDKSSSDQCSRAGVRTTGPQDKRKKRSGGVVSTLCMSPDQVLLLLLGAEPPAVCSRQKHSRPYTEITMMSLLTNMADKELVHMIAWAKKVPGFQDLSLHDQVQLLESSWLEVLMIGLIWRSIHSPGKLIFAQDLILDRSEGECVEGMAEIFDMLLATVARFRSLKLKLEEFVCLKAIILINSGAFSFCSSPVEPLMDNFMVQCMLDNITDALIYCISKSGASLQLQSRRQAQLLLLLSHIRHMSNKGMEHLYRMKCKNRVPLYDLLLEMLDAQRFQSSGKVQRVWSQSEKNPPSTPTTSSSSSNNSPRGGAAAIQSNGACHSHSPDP
# Chain of Estrogen receptor beta (Homo sapiens) (Q92731 whole entry, looked up, the tested form may be a part): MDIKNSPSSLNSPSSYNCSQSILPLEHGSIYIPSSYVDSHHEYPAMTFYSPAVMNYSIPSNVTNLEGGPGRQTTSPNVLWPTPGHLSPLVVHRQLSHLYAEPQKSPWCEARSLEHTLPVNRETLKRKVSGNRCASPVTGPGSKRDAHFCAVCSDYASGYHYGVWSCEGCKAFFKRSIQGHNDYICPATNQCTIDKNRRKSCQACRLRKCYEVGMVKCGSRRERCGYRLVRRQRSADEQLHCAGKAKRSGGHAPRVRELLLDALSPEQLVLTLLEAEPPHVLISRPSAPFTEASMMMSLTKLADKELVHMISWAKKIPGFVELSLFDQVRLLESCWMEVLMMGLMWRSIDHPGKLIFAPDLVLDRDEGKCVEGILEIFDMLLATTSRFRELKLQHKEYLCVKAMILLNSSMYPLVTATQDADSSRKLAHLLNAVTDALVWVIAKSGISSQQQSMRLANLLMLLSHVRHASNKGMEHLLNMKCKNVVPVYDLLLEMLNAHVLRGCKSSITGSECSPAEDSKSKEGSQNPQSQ
# Chain of zebrafish Thyroid Hormone Receptor beta (TRb), thrb (gene 30607) (Q9PVE4 whole entry, looked up, the tested form may be a part): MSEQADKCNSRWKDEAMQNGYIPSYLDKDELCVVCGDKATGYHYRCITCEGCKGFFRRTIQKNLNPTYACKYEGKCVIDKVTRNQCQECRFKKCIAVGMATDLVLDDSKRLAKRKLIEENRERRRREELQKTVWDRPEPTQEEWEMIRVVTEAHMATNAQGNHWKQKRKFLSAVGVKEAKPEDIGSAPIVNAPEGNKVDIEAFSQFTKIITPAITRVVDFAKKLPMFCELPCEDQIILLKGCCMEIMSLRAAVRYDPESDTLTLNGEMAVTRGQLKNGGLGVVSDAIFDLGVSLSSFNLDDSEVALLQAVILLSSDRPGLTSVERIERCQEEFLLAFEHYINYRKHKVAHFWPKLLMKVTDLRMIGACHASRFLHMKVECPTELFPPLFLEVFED
# Chain of GAL4 Transcription Factor (Internal Marker), GAL4 (gene 855828) (P04386 whole entry, looked up, the tested form may be a part): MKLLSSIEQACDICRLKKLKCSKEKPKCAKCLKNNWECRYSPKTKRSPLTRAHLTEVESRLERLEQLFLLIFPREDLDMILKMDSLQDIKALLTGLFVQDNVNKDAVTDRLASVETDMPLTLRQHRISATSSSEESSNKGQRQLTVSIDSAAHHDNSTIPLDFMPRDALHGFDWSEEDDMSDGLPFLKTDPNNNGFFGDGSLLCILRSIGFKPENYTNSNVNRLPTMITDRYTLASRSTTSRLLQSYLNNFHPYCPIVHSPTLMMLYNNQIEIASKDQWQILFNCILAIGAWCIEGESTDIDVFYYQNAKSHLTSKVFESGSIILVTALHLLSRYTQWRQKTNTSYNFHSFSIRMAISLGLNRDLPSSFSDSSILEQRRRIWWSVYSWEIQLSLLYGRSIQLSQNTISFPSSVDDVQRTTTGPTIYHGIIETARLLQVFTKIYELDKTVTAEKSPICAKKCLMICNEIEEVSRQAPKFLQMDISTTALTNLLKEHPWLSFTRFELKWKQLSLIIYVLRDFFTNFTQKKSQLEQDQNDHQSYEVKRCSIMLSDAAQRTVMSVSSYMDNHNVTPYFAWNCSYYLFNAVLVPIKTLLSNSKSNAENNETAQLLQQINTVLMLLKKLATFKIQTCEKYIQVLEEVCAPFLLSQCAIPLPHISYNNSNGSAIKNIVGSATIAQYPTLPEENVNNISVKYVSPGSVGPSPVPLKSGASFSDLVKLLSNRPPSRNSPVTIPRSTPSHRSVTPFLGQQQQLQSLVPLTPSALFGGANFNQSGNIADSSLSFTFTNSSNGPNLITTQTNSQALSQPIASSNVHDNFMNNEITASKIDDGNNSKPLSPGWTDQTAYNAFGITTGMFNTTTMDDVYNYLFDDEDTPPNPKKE
# Chain of human Thyroid hormone Receptor beta (TRb), THRB (gene 7068) (P10828 whole entry, looked up, the tested form may be a part): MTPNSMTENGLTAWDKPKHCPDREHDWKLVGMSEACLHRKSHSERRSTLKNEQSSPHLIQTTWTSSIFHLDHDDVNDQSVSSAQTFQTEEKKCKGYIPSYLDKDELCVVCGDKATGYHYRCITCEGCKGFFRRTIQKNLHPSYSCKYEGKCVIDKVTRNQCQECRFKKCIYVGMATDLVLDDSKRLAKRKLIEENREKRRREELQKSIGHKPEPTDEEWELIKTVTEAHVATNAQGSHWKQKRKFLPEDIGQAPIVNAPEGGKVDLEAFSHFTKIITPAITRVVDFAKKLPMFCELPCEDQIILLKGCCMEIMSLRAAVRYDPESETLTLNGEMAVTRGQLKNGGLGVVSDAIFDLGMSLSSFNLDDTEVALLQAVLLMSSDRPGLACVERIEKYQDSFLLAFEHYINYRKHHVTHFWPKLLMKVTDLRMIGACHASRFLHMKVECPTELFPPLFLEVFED
# Chain of zebrafish Thyroid Hormone Receptor alpha (TRa), thraa (gene 30670) (Q98867 whole entry, looked up, the tested form may be a part): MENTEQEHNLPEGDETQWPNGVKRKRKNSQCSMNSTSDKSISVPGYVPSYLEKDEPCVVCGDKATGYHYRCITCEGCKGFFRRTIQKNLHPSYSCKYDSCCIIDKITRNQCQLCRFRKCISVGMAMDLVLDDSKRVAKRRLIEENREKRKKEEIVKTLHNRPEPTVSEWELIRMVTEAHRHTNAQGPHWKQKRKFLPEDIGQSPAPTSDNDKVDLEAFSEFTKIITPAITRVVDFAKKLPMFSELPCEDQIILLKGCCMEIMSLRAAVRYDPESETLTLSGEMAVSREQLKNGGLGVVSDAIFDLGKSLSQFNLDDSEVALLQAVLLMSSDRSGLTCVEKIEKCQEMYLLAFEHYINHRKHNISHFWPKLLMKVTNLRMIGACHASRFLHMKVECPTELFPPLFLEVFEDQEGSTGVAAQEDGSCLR
smiles,measurement,setting,value
CCN(CC)CCOc1ccc(C(=C(Cl)c2ccccc2)c2ccccc2)cc1,AC50,[1],2.96 µM (active)
same,AC50,[2],2.02 µM (active)
same,AC50,[3],1.57 µM (active)
same,AC50,[4],31.4 µM (active)
same,outcome,[5],inactive
same,outcome,[6],inactive
same,outcome,[7],inactive
Cc1c(C)c2c(c(C)c1O)CCC(C)(COc1ccc(CC3SC(=O)NC3=O)cc1)O2 (centres undefined),outcome,[5],inactive
same,outcome,[8],inactive
same,outcome,[9],inactive
same,outcome,[7],inactive
same,outcome,[10],inactive
CC(=O)O[C@]1(C(C)=O)CC[C@H]2[C@@H]3C=C(Cl)C4=CC(=O)[C@@H]5C[C@@H]5[C@]4(C)[C@H]3CC[C@@]21C,outcome,[1],inactive
same,outcome,[2],inactive
same,outcome,[3],inactive
same,outcome,[4],inactive
same,outcome,[5],inactive
same,outcome,[7],inactive
CC(=O)[C@@]1(O)CC[C@H]2[C@@H]3CCC4=CC(=O)CC[C@]4(C)[C@H]3CC[C@@]21C,AC50,[8],37.4 µM (active) and 11.9 µM (active)
same,AC50,[9],100 µM (active)
same,outcome,[9],inactive
same,outcome,[6],inactive
same,outcome,[7],inactive
same,AC50,[10],38.3 µM (active) and 14.9 µM (active)
